PI5P4K alpha inh: qHTS for Inhibitors of phosphatidylinositol 5-phosphate 4-kinase (PI5P4K). Phosphatidylinositol 5-phosphate 4-kinase type-2 alpha (Homo sapiens), P48426. PI5P4Kalpha enzyme, ADP-Glo luminescence, 60 min; stronger effect = lower value. max response, %. 1.2% of 330,000 active. AID 652105, 2013; active means max response of -50% or lower; inconclusive means between -30% and -50%; inactive means -30% or higher; further: value at the top dose of about 77 µM; on the % scale 0 is the no-effect control and ±100 the full control effect
Target sequence (P48426 whole entry, looked up): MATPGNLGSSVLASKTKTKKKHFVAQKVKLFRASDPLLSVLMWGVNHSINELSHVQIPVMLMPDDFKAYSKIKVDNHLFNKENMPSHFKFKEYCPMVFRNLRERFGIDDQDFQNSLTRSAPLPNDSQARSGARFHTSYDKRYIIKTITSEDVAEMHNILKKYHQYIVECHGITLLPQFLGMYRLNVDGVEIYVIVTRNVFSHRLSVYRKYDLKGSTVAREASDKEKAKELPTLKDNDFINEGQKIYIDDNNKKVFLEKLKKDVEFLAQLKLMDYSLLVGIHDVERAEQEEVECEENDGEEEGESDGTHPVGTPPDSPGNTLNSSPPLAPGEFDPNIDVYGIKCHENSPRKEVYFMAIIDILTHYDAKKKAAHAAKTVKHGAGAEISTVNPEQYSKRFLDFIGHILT
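ADP-Glo luminescence end-point read after a 60 min room-temperature kinase reaction of PI5P4Kalpha plus substrate, initiated with ATP at 5 microM final. Buffer: 0.038 M HEPES pH 7.4, EGTA, 0.1% CHAPS, 5% DMSO.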
VDR inhibitor: Inhibitors of the vitamin D receptor (VDR): qHTS. Vitamin D3 receptor (Homo sapiens), P11473. VDR-SRC2-3 peptide fluorescence polarization, 2 h. Potency, µM, for inactives: max response, negative = inhibition, most hits filed as inhibitors. 0.93% of 400,000 active; further: potency means the concentration at half of the fitted maximal effect; on the % scale 0 is the no-effect control and ±100 the full control effect
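Fluorescence polarization assay of small-molecule disruption of VDR binding to coregulator peptide SRC2-3. Compounds and controls pin-transferred, then read after 2 h incubation at ambient room temperature.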
PLK1 PBD block: qHTS for Inhibitors of PLK1-PDB (polo-like kinase 1 - polo-box domain): Primary Screen. Serine/threonine-protein kinase PLK1 (Homo sapiens), P53350. 2.8% of 360,000 active. Plk1 PBD binding of FITC phosphopeptide, fluorescence polarization. Potency, µM, for the others: max response, negative = inhibition, hits mostly inhibitors; further: potency means the concentration at half of the fitted maximal effect; series mostly up to about 57 µM; on the % scale 0 is the no-effect control and ±100 the full control effect; nearly all actives have a fitted effect of over 65% in size
Rango release inh: qHTS Assay for Inhibitors of RanGTP induced Rango (Ran-regulated importin-beta cargo) - Importin beta complex dissociation; Snurportin-1 (Homo sapiens) + GTP-binding nuclear protein Ran (Homo sapiens) + Importin …; Biochemical FRET Rango-importin beta, RanGTP-induced dissociation; Potency, µM (series often up to 46.1 µM), for the others: top-dose activity change, negative = inhibition; 0.071% of 340,000 active; AID 540253, 2011; calls by dose curve; further: potency means the concentration at half of the fitted maximal effect; % of control where 0% means no effect; nearly all actives have a fitted effect of over 45% in size
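Two FRET readings bracket the reaction: one 5 min after compound meets Rango–importin beta, another 45 min after RanGTP-RCC1 (0.6 uM Ran, 0.2 uM RCC1, 2 mM GTP) is added. Only the second defines inhibition.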
KAT2A inh: qHTS Assay for Inhibitors of GCN5L2 | 0.21% of 390,000 active | Histone acetyltransferase KAT2A (Homo sapiens), Q92830 | Potency, µM (highest dose often 58.9 µM), for the others: at the top dose activity change, negative = inhibition, actives largely listed as inhibitors | GCN5L2 HAT assay, ThioGlo1 CoA-SH fluorescence; further: potency means the concentration at half of the fitted maximal effect; on the % scale 0 is the no-effect control and ±100 the full control effect
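Enzyme at 20nM final was mixed with library compounds for 15 min at room temperature. Peptide H3(1-25) at 75uM, acetyl-CoA at 70uM and ThioGlo1 at 50uM were then added. Plates were read immediately and after 20 min (Ex340nm/Em540nm).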
Rango complex inh: qHTS Assay for Inhibitors of Rango (Ran-regulated importin-beta cargo) - Importin beta complex formation; Importin subunit beta-1 (Homo sapiens), Q14974; Rango CFP/YFP FRET sensor + importin beta, 45 min; Potency, µM (top dose mostly 92.2 µM), for inactives: at the top dose inhibition of complex formation; 0.031% of 340,000 active; calls by dose curve;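 further: potency means the concentration at half of the fitted maximal effect; 0% = DMSO wells and 100% = buffer wells lacking importin beta; nearly all actives have a fitted effect of over 15% in size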
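FRET biosensor Rango (snurportin 1 IBB between N-terminal EYFP and C-terminal Cerulean), 50 nM in PBS/1 mM DTT/0.02% Tween-20/0.1% BSA, preincubated 5 min RT with compound; 0.125 microM importin beta added, 45 min RT, CFP/YFP FRET ratio read.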
USP1-UAF1 confirm: Inhibitors of USP1/UAF1: Hit Validation in Primary Assay; Ub-Rhodamine cleavage, fluorescence kinetic read; AID 540327, 2011; 50% of 50 active; shares compounds with VDR inhibitor; Potency, µM (top dose mostly 114 µM), without a hit: top-dose activity change, negative = inhibition, actives largely listed as inhibitors
VDR confirm: qHTS for Inhibitors of the vitamin D receptor (VDR): Hit Validation in Primary Screen; shares compounds with VDR inhibitor; VDR-coactivator inhibition assay, qHTS confirmation; Potency, µM, hits mostly inhibitors; 89% of 840 active; further: potency means the concentration at half of the fitted maximal effect
VDR FP: qHTS for Inhibitors of the vitamin D receptor (VDR): Hit Validation using a Fluorescein Assay. shares compounds with VDR inhibitor. VDR-coactivator binding, fluorescein fluorescence polarization. Potency, µM (titrated, usually from 57.1 µM), for the others: at the highest dose activity change, negative = inhibition, hits mostly inhibitors. 48% of 840 active. AID 602200, 2012; further: potency means the concentration at half of the fitted maximal effect
VDR bla: qHTS for Inhibitors of the vitamin D receptor (VDR): Hit Validation using a Beta-Lactamase Assay; shares compounds with VDR inhibitor; VDR beta-lactamase reporter cells, FRET ratio; cells co-treated with VDR agonist LG190178; Potency, µM (series often up to 46.1 µM), for inactives: at the top dose activity change, negative = inhibition, most hits filed as inhibitors; 23% of 840 active; further: potency means the concentration at half of the fitted maximal effect; on the % scale 0 is the no-effect control and ±100 the full control effect
VDR viability: qHTS for Inhibitors of the vitamin D receptor (VDR): Hit Validation using a Cytotoxicity Assay; cytotoxicity counter-screen, cell viability, qHTS; 18% of 840 active; shares compounds with VDR inhibitor; Potency, µM (series often up to 48.3 µM), without a hit: at the highest dose activity change, negative = cytotoxicity, hits mostly cytotoxic;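 further: potency means the concentration at half of the fitted maximal effect; plate controls were DMSO for no effect and high-concentration cycloheximide for full effect; nearly all actives have a fitted effect of over 75% in size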
Starred values were filed as active, the others as inactive; u = inconclusive; x = no result given. An excerpt weighted towards active compounds, which were near 3.6% of everything screened. Unless noted, the call rests on the fitted dose curve; in most records, active means well fitted curve in the direction sought with a large enough effect; inconclusive means small, poorly fitted or top-dose-only effect, or another doubt; inactive means no such curve, though single readings can be large; an effect the other way counts as inactive or inconclusive.

SMILES	PI5P4K alpha inh	VDR inhibitor	PLK1 PBD block	Rango release inh	KAT2A inh	Rango complex inh	VDR confirm	VDR FP	VDR bla	VDR viability	others
O=S(=O)(/N=C(/Sc1ccc(Cl)cc1)c1ccccc1)c1ccccc1	x	35.5µM*	x	x	x	x	3.55*	11.2µM*	0.2%	11.3%
Cc1ccc(-c2cn3nc(N4CCCC(C(=O)NCc5ccc(F)cc5)C4)sc3n2)cc1 (stereo not drawn)	x	11.8%	x	x	-3.3%	x	x	x	x	x
CCc1ccccc1NC(=O)Cn1c(=O)n(Cc2ccco2)c(=O)c2ccccc21	x	-4.6%	x	x	0.3%	x	x	x	x	x
Cc1[nH]n(-c2ncc(-c3ccccc3)s2)c(=O)c1C(c1ccc(Br)cc1)C(C#N)C#N (stereo not drawn)	-69.7*	35.5µM*	2.67µM*	13.1%	u	4.7%	7.52*	u	u	-17.5%
N#C/C(=C\c1ccc(-c2cc(Cl)ccc2Cl)o1)C(=O)Nc1cccc2ncccc12	x	u	x	x	-16.9%	x	x	x	x	x	USP1-UAF1 confirm=u
Cc1ccccc1OCc1nc2ccc(S(=O)(=O)N3CCOCC3)cc2[nH]1	x	39.8µM*	9.47µM*	-5.3%	-4.8%	-4.7%	21.2*	u	21.1%	38.1%
O=C(N/N=C/c1cccnc1)c1cc2c(ccc3ccccc32)o1	-8.3	3.0%	-12.7%	4.8%	-1.7%	-1.0%	x	x	x	x
COc1ccc(Cc2c(C)nn(-c3nc(C)c(C(=O)Nc4ccc(C)cc4C)s3)c2C)cc1	x	8.7%	x	x	0.5%	x	x	x	x	x
COc1cccc(N=Nc2c(C)[nH]n(-c3ccccc3)c2=O)c1	1.8	-7.9%	-2.0%	-7.8%	-8.5%	5.6%	x	x	x	x
CCCC(=O)N1CCN(c2nc3ccc(F)cc3s2)CC1	x	7.6%	x	x	-1.7%	x	x	x	x	x
CCOC(=O)c1c(-c2ccccc2)csc1NC(=O)c1nc(S(=O)(=O)CC)ncc1Cl	x	17.8µM*	x	x	-5.9%	x	3.16*	u	4.61µM*	21.2µM*
Oc1ccc(C(=S)N2CCN(c3cccc(Cl)c3)CC2)cc1	-3.7	u	8.44µM*	-1.2%	-10.3%	-2.8%	u	u	-23.2%	3.7%
CCCCOC(=O)NS(=O)(=O)c1sc(CC(C)C)cc1-c1ccc(Cn2c(CC)nc3c(C)cc(C)nc32)cc1	x	-2.8%	x	x	-26.1%	x	x	x	x	x	USP1-UAF1 confirm=u
Fc1ccc(C(c2ccc(F)cc2)N2CCN(CC=Cc3ccccc3)CC2)cc1	x	-10.3%	x	x	x	x	x	x	x	x
NS(=O)(=O)c1ccc(NC2=CC(=O)C(=O)c3ccccc32)cc1	-28.3	u	26.7µM*	5.4%	-0.9%	1.7%	14.1*	7.94µM*	u	u
Cc1cccc(-n2ncc3c(Nc4ccc(Oc5ccc(Cl)cc5)cc4)ncnc32)c1	x	18.5%	x	x	-8.5%	x	x	x	x	x
COc1ccc(C(=O)Nc2cc(S(=O)(=O)c3ccc(Cl)cc3)c(O)c(C)c2C)cc1	x	-7.4%	x	x	1.3%	x	x	x	x	x
Cc1sc2ccccc2[n+]1CCc1ccccc1	x	x	x	x	x	x	11.2*	7.94µM*	13.9%	3.8%
[O-]/[N+](=C\c1ccccc1)c1ccc(Br)cc1	-6.0	25.1µM*	15µM*	-9.1%	-4.9%	6.3%	3.77*	u	6.8%	7.6%
COc1ccc(C(=O)NCC(c2ccc(N(C)C)cc2)N2CCc3ccccc32)cc1 (stereo not drawn)	x	4.8%	x	x	-2.7%	x	x	x	x	x
CC1CCN(C(=O)c2ccc3c(c2)N(Cc2ccccc2F)C(=O)c2ccccc2S3(=O)=O)CC1	x	-19.0%	x	x	-5.7%	x	x	x	x	x
COC(=O)c1ccc(NC(=O)c2nc(S(=O)(=O)Cc3cccc(C)c3)ncc2Cl)cc1	-8.4	20µM*	u	-3.5%	-25.1%	-3.4%	5.97*	u	14.6µM*	11.6µM*
Cc1ccccc1Nc1oc(-c2ccccc2)nc1-c1ccccc1	x	-4.4%	x	x	x	x	x	x	x	x
CC1=C(C(=O)OCc2ccccc2)C(c2cccc(Cl)c2Cl)NC(=O)N1CCCCCC(=O)O (stereo not drawn)	-2.6	-20.7%	-5.6%	-18.2%	-8.9%	-0.8%	x	x	x	x
CCCCNC(=O)Cn1c(SCc2cccc(F)c2)nc2ccncc21	x	-6.0%	x	x	x	x	x	x	x	x
Cc1ccc(CN2C(=O)C(=O)c3cc(Br)cc(C)c32)cc1	x	17.8µM*	x	x	-18.2%	x	7.08*	10µM*	-10.2%	-1.9%
CSc1nnc(NC(=O)c2nc(S(=O)(=O)Cc3ccccc3)ncc2Cl)s1	-14.7	u	29.9µM*	7.5%	-5.6%	-3.4%	10*	8.91µM*	5.17µM*	26.7µM*
Cc1nc(N=Nc2ccc(C(=O)O)cc2)c(COP(=O)(O)O)c(C=O)c1O	x	-3.1%	x	x	-15.4%	x	x	x	x	x	USP1-UAF1 confirm=5.91µM*
O=C1C(=Cc2ccco2)C(=O)c2ccccc21	-24.9	-16.0%	u	-3.5%	-4.2%	4.2%	x	x	x	x
